Reference: the supplement of paper PMC3616981
± gives the standard deviation of the averaged measurements.

compound: CC(C)c1cccc(C(C)C)c1N1C(=O)c2ccc(O)cc2C1=O; test: BioMAP readout fold decrease vs vehicle (vehicle/treated); higher = stronger decrease of the readout vs vehicle (values <1 mean increase); conditions: 4.44 µM
Experimental: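 BioSeek BioMAP human primary cell (co-)culture systems (3C, 4H, LPS, SAg, BE3C, CASM3C, hDFCGF, KF3CT) treated with 5HPP-33 at 1.48, 4.44, 13.3 and 40 µM. Read-outs are protein levels by ELISA, proliferation and SRB total protein. Duplicate rows per assay are averaged as replicates. Tested in ToxCast Phase II for this study; exposure time not stated.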
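Further: Co-cultures of keratinocytes, bronchial epithelial and smooth muscle cells, fibroblasts, HUVECs and PBMCs under stimuli like LPS, TNF-α, IFN-γ, IL-1β, TGF-β or EGF, SRB reflecting cytotoxicity.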

Target	BioMAP readout fold decrease
3C_MIG	1.01 ± 0.0047
LPS_TNFa	0.923 ± 0.036
BE3C_MMP1	1.01 ± 0.017
hDFCGF_TIMP1	0.78536 ± 0.00052
hDFCGF_Proliferation	2.66 ± 0.091
CASM3C_Thrombomodulin	0.942 ± 0.049
KF3CT_MCP1	0.926 ± 0.043
CASM3C_LDLR	1.188 ± 0.002
LPS_IL1a	0.8356 ± 0.0034
LPS_CD40	1.67 ± 0.1
4H_MCP1	0.699 ± 0.023
CASM3C_IL6	0.9348 ± 0.0071
CASM3C_SRB	1.1 ± 0.012
CASM3C_MCSF	1.14 ± 0.044
4H_SRB	1.12 ± 0.016
KF3CT_SRB	1.011 ± 0.0045
CASM3C_TissueFactor	1.023 ± 0.0054
hDFCGF_SRB	0.959 ± 0.0096
LPS_Eselectin	1.17 ± 0.034
3C_VCAM1	1.15 ± 0.027
KF3CT_MMP9	1.17 ± 0.028
SAg_IL8	1.19 ± 0.029
LPS_MCSF	1.32 ± 0.11
BE3C_TGFb1	1.09 ± 0.061
LPS_PGE2	0.863 ± 0.057

same assay, conditions: 13.3 µM

Target	BioMAP readout fold decrease
3C_MIG	1 ± 0.012
LPS_TNFa	1.26 ± 0.13
BE3C_MMP1	0.9184 ± 0.0038
hDFCGF_TIMP1	0.608 ± 0.042
hDFCGF_Proliferation	4.594 ± 0.011
CASM3C_Thrombomodulin	0.956 ± 0.031
KF3CT_MCP1	0.7754 ± 0.0028
CASM3C_LDLR	0.969 ± 0.038
LPS_IL1a	0.965 ± 0.057
LPS_CD40	2.699 ± 0.02
4H_MCP1	0.623 ± 0.0095
CASM3C_IL6	0.8611 ± 0.001
CASM3C_SRB	1.07 ± 0.023
CASM3C_MCSF	1.03 ± 0.035
4H_SRB	1.25 ± 0.031
KF3CT_SRB	1.0454 ± 0.00028
CASM3C_TissueFactor	1.04 ± 0.026
hDFCGF_SRB	1.19 ± 0.017
LPS_Eselectin	1.24 ± 0.012
3C_VCAM1	1.33 ± 0.03
KF3CT_MMP9	1.45 ± 0.081
SAg_IL8	0.963 ± 0.026
LPS_MCSF	1.686 ± 0.0043
BE3C_TGFb1	1.117 ± 0.0036
LPS_PGE2	0.841 ± 0.037

same assay, conditions: 40 µM

Target	BioMAP readout fold decrease
3C_MIG	1.09 ± 0.016
LPS_TNFa	1.56 ± 0.35
BE3C_MMP1	0.854 ± 0.0042
hDFCGF_TIMP1	0.715 ± 0.069
hDFCGF_Proliferation	12.1 ± 0.038
CASM3C_Thrombomodulin	1.23 ± 0.078
KF3CT_MCP1	1.14 ± 0.36
CASM3C_LDLR	2.21 ± 0.034
LPS_IL1a	1.56 ± 0.039
LPS_CD40	4.12 ± 0.32
4H_MCP1	1.43 ± 0.071
CASM3C_IL6	0.752 ± 0.0092
CASM3C_SRB	1.41 ± 0.047
CASM3C_MCSF	2.01 ± 0.034
4H_SRB	1.44 ± 0.041
KF3CT_SRB	1.53 ± 0.21
CASM3C_TissueFactor	1.22 ± 0.015
hDFCGF_SRB	2.06 ± 0.21
LPS_Eselectin	1.91 ± 0.12
3C_VCAM1	2.03 ± 0.072
KF3CT_MMP9	4.32 ± 0.16
SAg_IL8	1.36 ± 0.052
LPS_MCSF	2.21 ± 0.14
BE3C_TGFb1	1.32 ± 0.1
LPS_PGE2	0.776 ± 0.044
